# In the library only some 19% were active in any assay of this set; here they are far more common.
# Giardia killer: Giardia lamblia killing | actives 0.15% (n = 340,000) | Giardia lamblia trophozoite viability | activity change, % at 7.66 µM, hits read low; in the data active = activity change below about -80%; inconclusive = between about -30% and that limit;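 note: parasites exposed to compound for two days anaerobically before the ATP read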
#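 Giardia trophozoites, 100 cells per well, were exposed to compounds for 48 hrs at 37 deg C under anaerobic conditions; viability was then read as ATP content by bioluminescence after 15-30 min at room temperature.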
# DT40 TDP1 CPT: growth inhibition of DT40 Tdp1-/-;hTDP1 cells with camptothecin (screen for TDP1 inhibitors); actives 12% (n = 420,000); chicken DT40 Tdp1-/-;hTDP1 cells + 20 nM CPT, ATP luminescence, 48 h; Potency, µM (top dose mostly 46.2 µM), without a hit: top-dose activity change, negative = growth inhibition, most hits filed as inhibitors; note: potency is the fitted concentration of half-maximal effect; nearly all actives have a fitted effect of over 55% in size
#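 Cell growth measured by CellTiter-Glo luminescence after a minimum 48 h, 37 C compound exposure with 20 nM CPT in Tdp1-knockout DT40 cells stably expressing hTDP1, seeded 400/well; qHTS titration format.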
# IL-1B inflam inh: inhibitors of inflammasome signaling (IL-1 beta secretion); THP-1 LPS/ATP IL-1B secretion, AlphaLISA, 16 h; stronger effect = lower value; activity change, % at 57.5 µM; actives 4.7% (n = 360,000); AID 743279; in the data active = activity change below about -50%; inconclusive = mostly about -30% to -49%
#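 Secreted IL-1B measured by AlphaLISA bead assay after 16 h compound exposure of THP-1 cells; compounds (final up to 57.5 uM) added 1 h before LPS (250 ng/mL) and ATP (1.25 mM) stimulation; lower signal means less secretion.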
# TDP1 cell noCPT: qHTS for Inhibitors of human tyrosyl-DNA phosphodiesterase 1 (TDP1): qHTS in cells in absence of CPT | DT40 Tdp1-/- hTDP1 cells, no CPT, ATP luminescence, 48 h | Potency, µM (top dose mostly 46.2 µM), for the others: at the top dose activity change, negative = growth inhibition, most hits filed as inhibitors | actives 15% (n = 420,000) | AID 686978, 2013; note: potency is the fitted concentration of half-maximal effect; nearly all actives have a fitted effect of over 55% in size
#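 No-CPT arm: Tdp1-/-;hTDP1 DT40 cells (400/well) plus compounds, incubated ≥48 hr at 37 °C. Readout CellTiter-Glo luminescence.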
# ELG1 DNA repair: inhibitors of ELG1-dependent DNA repair in HEK293T cells. HEK293T ELG1-luciferase reporter, luminescence, 16 h; DNA damage induced by 5-fluorouridine. Potency, µM (titrated, usually from 46.1 µM), inactives show top-dose activity change, negative = inhibition, hits mostly inhibitors. actives 2.3% (n = 330,000); note: potency is the fitted concentration of half-maximal effect; nearly all actives have a fitted effect of over 55% in size
#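 Quantitative HTS, concentration-response format. 2,000 cells/well co-treated with 5-fluorouridine and compound, 16 hr in 5% CO2 at 37 °C; ONE-Glo luminescence read after 30 min.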
# TDP1 block: inhibitors of human tyrosyl-DNA phosphodiesterase TDP1; Q9NUW8; recombinant TDP1, AlphaScreen DNA substrate cleavage; Potency, µM (titrated, usually from 130 µM), for inactives: top-dose activity change, negative = inhibition, usual class: inhibitors; actives 0.28% (n = 350,000); AID 485290; note: potency is the fitted concentration of half-maximal effect; nearly all actives have a fitted effect of over 40% in size
# Target sequence (Q9NUW8 whole entry, looked up): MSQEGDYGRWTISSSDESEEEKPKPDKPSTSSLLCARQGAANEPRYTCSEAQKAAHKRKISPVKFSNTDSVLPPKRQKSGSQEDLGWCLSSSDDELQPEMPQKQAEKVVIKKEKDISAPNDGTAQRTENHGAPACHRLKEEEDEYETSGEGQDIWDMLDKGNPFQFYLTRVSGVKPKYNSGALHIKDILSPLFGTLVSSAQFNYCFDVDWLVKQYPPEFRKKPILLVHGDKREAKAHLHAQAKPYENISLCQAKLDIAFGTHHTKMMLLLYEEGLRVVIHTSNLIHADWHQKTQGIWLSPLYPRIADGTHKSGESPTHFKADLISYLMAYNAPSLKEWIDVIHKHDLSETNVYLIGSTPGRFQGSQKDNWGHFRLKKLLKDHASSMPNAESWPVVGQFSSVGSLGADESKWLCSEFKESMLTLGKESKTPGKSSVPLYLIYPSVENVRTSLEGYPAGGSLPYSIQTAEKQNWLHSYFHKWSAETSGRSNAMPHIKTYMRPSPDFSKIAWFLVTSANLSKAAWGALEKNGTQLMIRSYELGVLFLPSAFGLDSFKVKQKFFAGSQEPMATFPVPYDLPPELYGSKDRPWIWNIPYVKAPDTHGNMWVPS
#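 Compounds were preincubated with Tdp1 (1 nM final) for 15 min at room temperature before substrate (15 nM final) started a 5 min reaction; beads (10 ug/ml final) were then added for 10 min before AlphaScreen detection.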
# Starred values were filed as active, the others as inactive; ? = inconclusive; . = no result shown; [ ] = another dose, or the depositor's remark. Unless noted, calls come from the whole dose curve; as a rule, active = well fitted curve in the direction sought with a large enough effect; inconclusive = small, poorly fitted or top-dose-only effect, or another doubt; inactive = no such curve, though single readings can be large; an effect the other way counts as inactive or inconclusive. % is set by controls: 0 for no effect and ±100 for the full control effect.
SMILES,Giardia killer,DT40 TDP1 CPT,IL-1B inflam inh,TDP1 cell noCPT,ELG1 DNA repair,TDP1 block
Cc1cc(C)c(N(C(=O)Cn2nnc3ccccc32)C(C(=O)NC(C)(C)C)c2ccsc2)c(C)c1 (centres undefined),7.2,16.4µM*,11.6,?,27.7%,2.6%
Cc1ccc(C)c(N(C(=O)Cn2nnc3ccccc32)C(C(=O)NC(C)(C)C)c2ccsc2)c1 (centres undefined),-12.7,23.1µM*,30.3,?,?,4.3%
CCOc1ccccc1N=c1oc2cc(O)ccc2cc1C(=O)NCC1CCCO1 (centres undefined),4.7,11.2µM*,0.0,?,?,-6.1%
CCOC(=O)c1c(/N=C/C2=C(O)CC(C)(C)CC2=O)sc(C(C)=O)c1C,7.8,-3.0%,-8.1,25.4%,?,2.7%
COCCN1Cc2cccc(C(=O)Nc3ccc(C)cc3)c2C1=O,-6.0,-28.2%,-68.3*,?,-15.4%,8.1%
COc1ccc(CCNC2CC(=O)N(CCc3ccccc3)C2=O)cc1OC (centres undefined),2.7,-0.5%,-0.8,-17.5%,-10.3%,-3.7%
Cc1csc2ncnc(NNC(=O)c3ccc(Cl)cc3)c12,-0.4,?,35.0,10.3µM*,-8.7%,2.9%
CCC(=O)NC(c1ccco1)c1cc(Cl)c2cccnc2c1O (centres undefined),0.4,?,156.6,3.66µM*,-20.0%,0.2%
COCCCN=C1NN=C(c2cc(C)n(-c3ccccc3)c2C)CS1,-7.8,?,39.2,16.4µM*,?,0.0%
COc1ccc(N(Cc2cc3ccccc3[nH]c2=O)C(=O)c2cccc(Cl)c2)cc1,.,16.4µM*,.,23.1µM*,.,7.4%
CCc1ccc(-n2c(SCc3ccccc3F)nc3[nH]ncc3c2=O)cc1,.,20.6µM*,.,16.4µM*,.,8.5%
CCOc1ccc2[nH]cc(C(=O)NCCc3ccccc3)c(=O)c2c1,-6.8,?,-53.5*,?,?,.
CCOc1ncccc1C(=O)Nc1nc(SC)ns1,-1.4,?,39.1,-10.9%,?,5.3%
Cc1[nH]n2c(=O)cc(C(C)(C)C)nc2c1-c1ccccc1,0.4,4.61µM*,34.1,5.17µM*,?,9.4%
CCN(CC)S(=O)(=O)c1cccc(N=Nc2c(O)c3ccccc3oc2=O)c1,?,?,-15.4,?,?,2.8%
COC(=O)c1ccc(/C=C/C(=O)O)cc1,-19.9,-0.6%,-10.2,-8.2%,?,3.7%
NC(=O)[C@H]1CC2(CC(c3cccc(NC(=O)[C@H]4CCC(=O)N4)c3)=NO2)CN1C(=O)c1ccccc1 (some centres undefined),5.8,-27.3%,9.2,0.1%,?,14.1µM*
CC[C@@H](C)[C@H](CNC)NC[C@@H](Cc1cccc2ccccc12)NCCc1cccc(C(F)(F)F)c1,-8.9,23.1µM*,-24.0,?,?,.
COc1ccc(OCc2nnc(SCC(=O)Nc3ccccc3F)o2)cc1,-9.5,5.3%,11.8,3.3%,-4.6%,.
C#CCSc1nncn1C(=O)/C=C/c1ccccc1,-9.0,13µM*,-80.7*,?,?,2.0%
COc1cccc2c(=O)c3c(cnn3C)n(C)c12,6.7,-10.3%,-53.9*,?,-3.6%,1.0%
CC(C)(C)Nc1nc(OCC#N)nc(N2CCCCC2)n1,-8.1,-13.6%,2.1,?,-5.3%,3.0%
CCOC(=O)CSc1nc2ccccc2c(=O)n1CCC(=O)NCCc1ccc(OC)c(OC)c1,16.6,-7.0%,-3.4,-20.0%,?,1.8%
CC(C)C[C@@H](CNCC(=O)[C@H](CC(C)C)NC(=O)c1[nH]cnc1C(=O)N[C@H](CN)CC(C)C)NC(=O)c1nc[nH]c1C(=O)N[C@@H](CC(=O)O)C(=O)O,39.7,-20.6%,-9.9,-23.4%,.,.
C=NC(C(=O)NC1C(=O)N2C1SC(C)(C)C2C(=O)O)c1ccccc1 (centres undefined),.,.,.,.,.,3.4%
SMILES,Giardia killer,DT40 TDP1 CPT,IL-1B inflam inh,TDP1 cell noCPT,ELG1 DNA repair,TDP1 block
CN(C)CC1CCCCC1OC(=O)/C=C/c1ccc(Cl)cc1Cl (centres undefined),5.3,?,-79.3*,?,3.0%,5.0%
O=C(COC(=O)Cc1ccc(Br)cc1)NCc1ccc(F)cc1,4.1,-1.4%,7.1,-4.1%,18.4%,-5.1%
Cc1cc(S(=O)(=O)N2CCCCCC2)c(Cl)cc1Cl,-7.2,-21.1%,5.1,?,8.8%,-9.1%
CCN(CC)C(=O)C1CCCN(c2ncnc3c2cnn3-c2cccc(C)c2)C1 (centres undefined),-0.8,?,-56.2*,16.4µM*,?,0.0%
COc1ccc(CCNc2oc(COc3ccc(Br)cc3)nc2C#N)cc1OC,?,18.4µM*,-0.6,20.6µM*,20.6µM*,9.8%
Cc1ccc2c(c1)N(CCCC(=O)NCc1ccc3c(c1)OCO3)C(=O)CO2,11.5,-3.2%,-6.5,-19.5%,3.7%,5.3%
COc1cc(C)c(CN2C[C@H](Sc3nc4ccccc4[nH]3)C[C@H]2C(=O)N(C)C)cc1C,.,-12.1%,.,-29.7%,.,.
CC(C)CN(C(=O)CN1C(=O)NC(c2ccccc2)(c2ccccc2)C1=O)C1CCS(=O)(=O)C1 (centres undefined),-19.6,0.5%,-1.1,-0.9%,1.7%,0.1%
CC(=O)N1CCCc2cc(S(=O)(=O)Nc3cccc(C)c3C)ccc21,18.0,?,10.3,?,9.4%,5.9%
CCN1CCN(C(=O)C2CCCN(c3ncnc4c3nc3n4CCCCC3)C2)CC1 (centres undefined),13.3,4.2%,32.4,1.0%,?,0.8%
NC(=O)C1CCN(CC(=O)Nc2cccnc2Cl)CC1,-18.8,6.9%,-5.5,-2.3%,-16.7%,-8.1%
CCCc1cc(=O)[nH]c2nnc(SCC(=O)NC3CCCCC3)n12,-9.1,1.3%,1.3,-4.6%,-5.1%,.
COc1cc(OC)c(OC)cc1/C=C/c1cc(C(=O)O)c2ccccc2n1,-23.2,8.9%,6.3,-1.5%,16.3%,1.2%
Cc1ccc(C(=O)OCC(=O)c2c[nH]c3ccccc23)cc1S(=O)(=O)N1CCOCC1,-7.1,?,13.3,?,?,-2.3%
